Source: PubChem (National Center for Advancing Translational Sciences (NCATS))
Most compounds without a hit are left out; they make up all but 8.7% or so of the library.
VACV Venus inh: vaccinia inhibition (Venus reporter). Vaccinia virus Venus reporter expression, fluorescence. Potency, µM (titrated, usually from 36.5 µM), most hits filed as inhibitors. 0.46% of 330,000 active; calls by dose curve; tested in A549 cells; also: nearly all actives have a fitted effect of over 30% in size
Vaccinia mCherry: vaccinia inhibition (mCherry reporter); 0.63% of 310,000 active; Potency, µM (series often up to 36.5 µM), hits mostly inhibitors; AID 720579; Vaccinia virus mCherry reporter infection, fluorescence; calls by dose curve; tested in A549 cells; also: nearly all actives have a fitted effect of over 35% in size
AMA1-RON2 inh: AMA1-RON2 (P. falciparum) interaction inhibition | 0.2% of 360,000 active | Potency, µM (top dose mostly 58.2 µM), hits mostly inhibitors | AID 720542 | AlphaScreen AMA1-biotinylated RON2 peptide binding; also: nearly all actives have a fitted effect of over 45% in size
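AMA1 (3D7) with his tag at 25 nM final met compounds first, then biotinylated RON2 peptide at 25 nM; detection used donor plus acceptor beads, 10 µg/mL apiece, read by AlphaScreen after 30 min at room temperature.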
Pf growth 48h: P. falciparum growth inhibition at 48 hours (one generation); P. falciparum luciferase growth in erythrocytes, 48 h; Potency, µM (series often up to 28.7 µM), most hits filed as inhibitors; 5.9% of 310,000 active; AID 504832
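A one-generation exposure of luciferase-tagged malaria parasites in RPMI 1640/Albumax erythrocyte culture, 37 C and 5% CO2. Inhibition is inferred from decreased luminescence after adding detection reagent.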
Pf growth 96h: P. falciparum growth inhibition at 96 hour, primary screen for plastid delayed-death inhibitors. P. falciparum luciferase reporter growth, 96 h. 6.9% of 320,000 active. Potency, µM (titrated, usually from 28.7 µM), most hits filed as inhibitors. AID 504834
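P. falciparum expressing integrated firefly luciferase, in erythrocytes at 2% hematocrit, 0.05% parasitemia, incubated with compounds 96 h at 37 C, 5% CO2. Growth inhibition read as loss of luminescence; two-generation exposure targets delayed-death apicoplast inhibitors.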
Numbers stand for hits; 0 = inactive; ? = inconclusive; - = not tested or not shown; [ ] = dose if it differs, or a comment. Unless noted, calls follow the shape of the dose curve; as a rule, active = well fitted curve in the direction sought with a large enough effect; inconclusive = small, poorly fitted or top-dose-only effect, or another doubt; inactive = no such curve, though single readings can be large; an effect the other way counts as inactive or inconclusive.

SMILES	VACV Venus inh	Vaccinia mCherry	AMA1-RON2 inh	Pf growth 48h	Pf growth 96h
Cc1ccc(C(C)C)c(OCc2nn(CC(=O)c3ccc(Cl)cc3)c3[n+]2CCCCC3)c1	?	0	0	12µM	?
CCOc1ccc(NC(=O)CC2C(=O)N(c3ccc(F)cc3)C(=O)N2Cc2ccc(OC)c(OC)c2)cc1 (stereo unspecified)	0	0	-	-	-
O=C(NC1CCCCC1)C(c1ccc2ncccc2c1)N(Cc1cccs1)C(=O)c1cccs1 (stereo unspecified)	0	0	0	12µM	?
Cc1ccc(-c2nn(CC(=O)NC3CCCCC3)c3c2cnc2ccccc23)cc1	0	0	-	-	-
CCC/C(O)=C1\C(=O)CCCC1=NCCc1ccc(OCC)c(OCC)c1	0	0	0	?	0
Cc1ccc2[nH]c(CSc3nnc(NC(=O)c4ccccc4C)s3)cc(=O)c2c1	0	0	-	-	-
Cn1c(-c2c(N)n(-c3ccccc3)c3nc4ccccc4nc23)nc2ccccc21	0	0	0	9.28µM	6.57µM
Cc1c(C)c2c(OCC(=O)NCC(O)c3ccccc3)cc3c(c2oc1=O)CCC(C)(C)O3 (stereo unspecified)	0	0	0	?	4.7µM
COc1nc(Nc2nc3ccccc3c(=O)[nH]2)nc2ccc(C)cc12	2µM	2µM	0	2.6µM	?
COc1cccc(-c2nc3c(c(SCC(=O)Nc4cc(C)ccc4C)n2)Cc2c(CO)cnc(C)c2O3)c1	0	0	-	-	-
Cc1ccccc1OCC(=O)Nc1ccc(C(=O)OCc2cc(=O)n3ccsc3n2)cc1	0	0	-	-	-
N#Cc1ccccc1NC(=O)CN1CCOCC1	-	-	0	0	12µM
CC(C)CCNC(=O)c1c(CSc2ccccc2)noc1C(=O)NCc1ccccc1	0	0	0	?	13.1µM
Cc1ncc(CO)c2c1Oc1nc(-c3ccccc3)nc(SCC(=O)N3CCOCC3)c1C2	0	0	0	?	0
CSC[C@H](NC(=O)COc1cc2c(c3oc(=O)c(C)c(C)c13)CCC(C)(C)O2)C(=O)O	0	0	0	0	0
Oc1ccc(/C=N/Nc2ccnc3cc(Cl)ccc23)c(O)c1	-	-	0	0.586µM	0.37µM
Cc1ccc(-c2nnc(CSc3nnc(COc4cccc5ccccc45)n3-c3ccccc3)o2)cc1	?	?	0	-	13.1µM
CS(=O)(=O)N(CC(=O)N1CCN(c2ccccc2F)CC1)C1CCCCC1	0	0	0	0	0
Cc1ccc(-n2nc(C)c3c(C)c(CCC(=O)NC(C)c4ccccc4)c(C)nc32)cc1 (stereo unspecified)	0	0	0	-	9.3µM
CCN(CC)CCCNC(=O)c1nn(-c2ccc(OC)c(Cl)c2)c(=O)c2c1c1ccccc1n2C	0	0	-	-	-
CN(Cc1ccco1)C(=O)c1cc(NC(=O)C2CCC2)c2c(c1)nc(-c1ccncc1)n2C	0	0	-	-	-
Cc1cc(=O)oc2c3c(cc(OCC(=O)NC4CC4)c12)OC(C)(C)CC3	0	0	0	?	15µM
COc1ccc(-n2c(Cc3cccn3C)nnc2SCC(=O)NCc2ccco2)cc1	0	0	0	?	0
CC(C)Cn1c(=O)c(-[n+]2ccccc2)c([O-])c2ccccc21	0	0	0	0	13µM
CNc1ccc(/C=C/c2ccnc3ccccc23)cc1	0	0	-	-	-
SMILES	VACV Venus inh	Vaccinia mCherry	AMA1-RON2 inh	Pf growth 48h	Pf growth 96h
COC(=O)[C@@H]1C[C@H]2CC[C@H](O)C[C@H]2N1Cc1ccccc1OS(=O)(=O)c1ccc(C)cc1	0	0	0	10.4µM	?
COc1ccc(/C=N/NC(=O)c2cc(-c3cccn3C)n[nH]2)cc1OC	0	?	0	13µM	1.9µM
Cc1ccc2oc(C(=O)Nc3c(C(=O)Nc4cccc(Cl)c4)oc4ccccc34)cc(=O)c2c1	0	0	-	-	-
COc1ccccc1N1CCN(C(=O)c2ccc3c(=O)n(Cc4ccc5c(c4)OCO5)c(=O)[nH]c3c2)CC1	-	-	0	1.5µM	?
CC(C)c1ccc(OCC(=O)NC(C)c2ccccc2)cc1 (stereo unspecified)	0	0	0	0	13µM
Cc1ccc(CSc2nc3cccnc3n2Cc2ccc(C(=O)NCc3ccco3)cc2)cc1	0	0	-	-	-
CN1CCN(CC(=O)N2CCn3c4c(c5cc(C6CCCCC6)ccc53)CCCC42)CC1 (stereo unspecified)	?	11µM	?	7.4µM	?
CCOc1ccccc1N(C(=O)CNS(=O)(=O)c1ccccc1)C(CC)C(=O)NCc1ccco1 (stereo unspecified)	0	0	0	-	7.4µM
CCN(CC)CCNC(=O)c1ccc(NC(=O)c2ccc(Cl)c(S(=O)(=O)N3CCCCCC3)c2)cc1	0	?	0	1.7µM	0
